This note sets out measurements from paper PMC9838217, “Structure of SALL4 zinc finger domain reveals link between AT-rich DNA binding and Okihiro syndrome”.

Common to all, as to test: HT-SELEX; high values mean tight binding
Holding throughout (details): protein: recombinant; vector His6-GST; dsDNA, one strand shown

Assay [1] deals with T1, SALL4 ZFC4 WT (HT-SELEX) (Mus musculus, UniProt Q8BX22 870-940).
T1 sequence: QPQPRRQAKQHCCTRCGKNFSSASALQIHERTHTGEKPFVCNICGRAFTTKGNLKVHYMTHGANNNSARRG
The method in brief: (§1)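 Residues 870–940 of mouse SALL4, forming zinc finger cluster 4, were expressed recombinantly, purified, and 1 µg was incubated with library DNA (1.5 µg first cycle, 200 ng later) in 100 µl of 10 mM Tris–HCl pH 7.5, 50 mM NaCl, poly(dI-dC) and DTT for 10 min at room temperature. Washed Ni2+ bead-captured complexes were PCR-amplified and reselected for up to 6 cycles in triplicate, and the products were sequenced on MiSeq and scanned for 6-mers. Binding signal is the fold change in each canonical k-mer's read fraction compared with the initial random library.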

Assay [2] concerns the target T2, SALL4 ZFC4 R900W (HT-SELEX) (Mus musculus, UniProt Q8BX22 870-940, R900W).
T2 sequence: T1 sequence with R31W
The method in brief:
as §1

The target of assay [3] is T3, SALL4 ZFC4 G921D (HT-SELEX) (Mus musculus, UniProt Q8BX22 870-940, G921D).
T3 sequence: T1 sequence with G52D
The method in brief: as §1

Substitutions are numbered along the chain they refer to.

Turning to GTAAGA, the binding signal in assay [1] stood at 1.45 ± 0.0375 fold-change vs cycle 0; in assay [2] it was 1.6 ± 0.0704 fold-change vs cycle 0; in assay [3], 1.42 ± 0.0981 fold-change vs cycle 0.
With GCTTGA, the binding signal is 0.627 ± 0.00807 fold-change vs cycle 0 in assay [1], 0.737 ± 0.0133 fold-change vs cycle 0 in assay [2] and 0.831 ± 0.0377 fold-change vs cycle 0 in assay [3].
Consider CCACAA, for which the binding signal in assay [1] amounted to 0.612 ± 0.0144 fold-change vs cycle 0; in assay [2], 0.71 ± 0.0271 fold-change vs cycle 0; in assay [3], 0.759 ± 0.0161 fold-change vs cycle 0.
In the case of CGGGAA, the binding signal in assay [1] is 0.362 ± 0.00736 fold-change vs cycle 0; in assay [2], 0.417 ± 0.0262 fold-change vs cycle 0; in assay [3], 0.499 ± 0.0534 fold-change vs cycle 0.
With AATAGC, the binding signal in assay [1] was found to be 1 ± 0.0454 fold-change vs cycle 0; in assay [2], 1.07 ± 0.0474 fold-change vs cycle 0; in assay [3], 1.11 ± 0.00486 fold-change vs cycle 0.
The corresponding values for CGTCTA are 0.63 ± 0.0233 fold-change vs cycle 0, 0.702 ± 0.0194 fold-change vs cycle 0 and 0.79 ± 0.0202 fold-change vs cycle 0.
For the sequence AGCACC, the binding signal in assay [1] turned out to be 0.328 ± 0.0258 fold-change vs cycle 0; in assay [2], 0.375 ± 0.0109 fold-change vs cycle 0; in assay [3] it was 0.521 ± 0.0558 fold-change vs cycle 0.
Take ATGATA: the binding signal in assay [1] worked out at 2.72 ± 0.227 fold-change vs cycle 0; in assay [2], 2.14 ± 0.0867 fold-change vs cycle 0; in assay [3], 1.86 ± 0.153 fold-change vs cycle 0.
Consider ATAAAC, for which the binding signal in assay [1] was found to be 2.24 ± 0.173 fold-change vs cycle 0; in assay [2] it was 2.02 ± 0.13 fold-change vs cycle 0; in assay [3], 1.76 ± 0.163 fold-change vs cycle 0.
The corresponding values for AGTCAA are 1.21 ± 0.0262 fold-change vs cycle 0, 1.409 ± 0.0091 fold-change vs cycle 0 and 1.34 ± 0.0532 fold-change vs cycle 0.
In the case of ACGGTA, the binding signal in assay [1] amounted to 0.715 ± 0.031 fold-change vs cycle 0; in assay [2] it was 0.817 ± 0.0376 fold-change vs cycle 0; in assay [3] it was 0.852 ± 0.0147 fold-change vs cycle 0.
For CATAAA, the values for the binding signal in assay [1], in assay [2] and in assay [3] were 2.36 ± 0.2 fold-change vs cycle 0, 1.79 ± 0.0666 fold-change vs cycle 0 and 1.6 ± 0.121 fold-change vs cycle 0, respectively.
Regarding AACTGT, the figures for the binding signal in assay [1], in assay [2] and in assay [3] were 1.31 ± 0.0453 fold-change vs cycle 0, 1.39 ± 0.0174 fold-change vs cycle 0 and 1.34 ± 0.0563 fold-change vs cycle 0, respectively.
Consider CAGAAC, for which the binding signal turned out to be 0.725 ± 0.0111 fold-change vs cycle 0 in assay [1], 0.847 ± 0.0358 fold-change vs cycle 0 in assay [2] and 0.863 ± 0.0478 fold-change vs cycle 0 in assay [3].
Turning to CACGTA, the binding signal turned out to be 0.686 ± 0.0318 fold-change vs cycle 0 in assay [1], 0.787 ± 0.0109 fold-change vs cycle 0 in assay [2] and 0.842 ± 0.0109 fold-change vs cycle 0 in assay [3].
Take AGTATG: the binding signal was found to be 1.43 ± 0.0699 fold-change vs cycle 0 in assay [1], 1.49 ± 0.072 fold-change vs cycle 0 in assay [2] and 1.38 ± 0.0928 fold-change vs cycle 0 in assay [3].
Regarding ATTTTA, the values for the binding signal in assay [1], in assay [2] and in assay [3] were 3.12 ± 0.229 fold-change vs cycle 0, 2.24 ± 0.131 fold-change vs cycle 0 and 1.98 ± 0.2 fold-change vs cycle 0, respectively.
On to AAGAGA, for which the binding signal in assay [1] was 1.45 ± 0.0335 fold-change vs cycle 0; in assay [2], 1.67 ± 0.0544 fold-change vs cycle 0; in assay [3], 1.48 ± 0.103 fold-change vs cycle 0.
On to CTCATC, for which the binding signal in assay [1] was 0.898 ± 0.0192 fold-change vs cycle 0; in assay [2], 1.04 ± 0.0368 fold-change vs cycle 0; in assay [3], 1.06 ± 0.0243 fold-change vs cycle 0.
As for CACGAA, the binding signal worked out at 0.608 ± 0.0441 fold-change vs cycle 0 in assay [1], 0.706 ± 0.0334 fold-change vs cycle 0 in assay [2] and 0.781 ± 0.0236 fold-change vs cycle 0 in assay [3].
Regarding CGCTTA, the binding signal in assay [1] is 0.535 ± 0.019 fold-change vs cycle 0; in assay [2], 0.58 ± 0.0258 fold-change vs cycle 0; in assay [3], 0.684 ± 0.061 fold-change vs cycle 0.
On to CTAGAG, for which the binding signal was determined as 0.862 ± 0.0503 fold-change vs cycle 0 in assay [1], 1 ± 0.0918 fold-change vs cycle 0 in assay [2] and 1.03 ± 0.068 fold-change vs cycle 0 in assay [3].
AGTGTC: the binding signal in assay [1] is 0.664 ± 0.023 fold-change vs cycle 0; in assay [2], 0.81 ± 0.0199 fold-change vs cycle 0; in assay [3], 0.9 ± 0.0262 fold-change vs cycle 0.
As to CTTGAA, the binding signal worked out at 1.25 ± 0.0309 fold-change vs cycle 0 in assay [1], 1.42 ± 0.0651 fold-change vs cycle 0 in assay [2] and 1.32 ± 0.0914 fold-change vs cycle 0 in assay [3].
For the sequence CACCTC, the binding signal was determined as 0.511 ± 0.0163 fold-change vs cycle 0 in assay [1], 0.563 ± 0.0344 fold-change vs cycle 0 in assay [2] and 0.689 ± 0.0609 fold-change vs cycle 0 in assay [3].
The like results for AGTTAT were, in that order, 2.81 ± 0.247 fold-change vs cycle 0, 2.13 ± 0.15 fold-change vs cycle 0 and 1.89 ± 0.186 fold-change vs cycle 0.
For CCCTAG, the figures for the binding signal in assay [1], in assay [2] and in assay [3] were 0.516 ± 0.0342 fold-change vs cycle 0, 0.601 ± 0.0265 fold-change vs cycle 0 and 0.667 ± 0.029 fold-change vs cycle 0, respectively.
Consider AACGGG, for which the values for the binding signal in assay [1], in assay [2] and in assay [3] were 0.4 ± 0.0225 fold-change vs cycle 0, 0.466 ± 0.0176 fold-change vs cycle 0 and 0.54 ± 0.0483 fold-change vs cycle 0, respectively.
As to AAACCA, the binding signal in assay [1] came out at 1.14 ± 0.0582 fold-change vs cycle 0; in assay [2] it was 1.23 ± 0.0362 fold-change vs cycle 0; in assay [3], 1.24 ± 0.0488 fold-change vs cycle 0.
On to GATACC, for which the binding signal in assay [1] amounted to 0.884 ± 0.044 fold-change vs cycle 0; in assay [2] it was 0.969 ± 0.034 fold-change vs cycle 0; in assay [3], 1.04 ± 0.0218 fold-change vs cycle 0.
